Drawing on the supplement of paper PMC10681739, this text covers RUNX1 binding intensity for 130 sequences.

The full ranking holds about 4,000 sequences; the median of “arbitrary fluorescence units” is about 830, and the highest 2% start at about 6,500. This is one part of a sample in which the highest values are shown more often than they occur.

Sequence of RUNX1 (Q01196 whole entry): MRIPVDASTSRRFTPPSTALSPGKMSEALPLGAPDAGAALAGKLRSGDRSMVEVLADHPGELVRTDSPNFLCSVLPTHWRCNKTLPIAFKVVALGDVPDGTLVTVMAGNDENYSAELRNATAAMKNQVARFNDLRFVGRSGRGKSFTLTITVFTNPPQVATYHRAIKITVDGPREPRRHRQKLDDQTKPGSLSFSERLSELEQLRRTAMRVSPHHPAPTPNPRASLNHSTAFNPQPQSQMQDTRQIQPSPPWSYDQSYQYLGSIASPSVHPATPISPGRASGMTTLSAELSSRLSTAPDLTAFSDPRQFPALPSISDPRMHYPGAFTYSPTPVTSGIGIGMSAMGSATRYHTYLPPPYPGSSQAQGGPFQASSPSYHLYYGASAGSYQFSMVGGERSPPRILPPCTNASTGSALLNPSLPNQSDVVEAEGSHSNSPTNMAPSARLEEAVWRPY

This experiment has as its target RUNX1 (UniProt Q01196). Description: RUNX1 binding intensity (PBM fluorescence), RUNX1 alone (arbitrary fluorescence units); higher = stronger binding. The following applies: RUNX1 concentration 2 nM; ETS1 concentration 0 nM. As for the experimental part: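 gcPBM on 36-bp genomic-derived probes (partner site mutated) containing one RUNX1 site and no ETS1 site. Recombinant human RUNX1 (2 nM) was incubated alone or with ETS1 (25 nM) and detected by anti-RUNX1 antibody fluorescence. Values are medians over 4 replicate spots (not normalised). The probes sit in constant array flanks that are not printed.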
Consider TTTAATTCTGTGGTTAGAAGTAAAAGGACGTAAAGG, for which the RUNX1 binding intensity is 3370. The value for CCAGCCGTAAGCCCCGCCCCCTAGAGGCACCGCGGA was 882; that for TCTGGGAGATGGAGTTCACAGCGCTGCGGGGCCGGA was 674; that for TGACGGCTGCACGGGCGCAGCGGCGGCCCGCAGGGG was 736. The result for GTCGCCGGGATCACCGCAAACGCTTGCTGCTTGCGC reads 1190; that for CATGACCTCCTCGCACAAGAATGCGGGGGTGGGGGT, 1050; that for AGTTGCATACGCGGTATTGGGCAGGCAATGGCAGGG, 738. Sequence AGGCTGTTGTGGGTTGCGCCGCTTCGGAGGTGGGAG returned an RUNX1 binding intensity of 846. Take CTACCGGGAGTGCGGGTCGCGCTTCAGGCGGCGTCC: the RUNX1 binding intensity is 724. Sequence ACGCCCGCTGACCACACTGGCGACGTCCCTCTCTGT showed an RUNX1 binding intensity of 1400. The value for GTAGGGGAGGGACCGCAGGGAGGCGGCAGTCCTTGT was 931; that for GGCGGGAGAGGAGGCCGGGCGGCCGCAGCTGCCTGT was 669. The result for CTTCTTGCTGCTGAGACTGATACAGCCCGCAAAGCT reads 816. The result for CTGTGGGTTCGGCAGTAAACTCTGACCTCCTATTTA reads 892. For TCGCTTACGGTGTCGGTTACAGACTGTGGTTGCCAT, the RUNX1 binding intensity is 812. The value for CACCTCCCACTCACCACAGAGTTTCATGGTGTTTTA was 1090. The result for GGGGGGGTGCGGTCCTGGTCGGGAGGAGGTGGAGAG reads 869; that for CACTTGGTCTTGCTGCCCTTGTGGCCCTAACACCCT, 841; that for TGGCTACCCGAAAGGCGCGTTGGCTGCGGCTACGCA, 733. The value for ACGTCATCCCGCAGGGCTGGCGCGCCCGGCGCAGTC was 779.

Consider CACCCGAACTGAAACACCTGCGGCTGAGGGGAGGGG, for which the RUNX1 binding intensity is 1030. The sequence TTTATCCTTATTTGCTGGCTTCGCCCACAAGCACAG came in with an RUNX1 binding intensity of 1010. The value for CCCCTCAATTCCCTCAACCCTTCCCACAAACTGGGA was 1730; that for GGAGGAAGGCAGCAAAGAAAGAGGTGGTTTCGGCAC was 783.

As for ACCTGATGCCGGGGCACCGCCAGATGTGGCCACGAG, the RUNX1 binding intensity stood at 872. The value for CTGACAGCCTCCGCACAAAGCGCGGTCTATTTCTCC was 918; that for CTGGAACCGCAGGATCCTTGCTGCGTCCTCTCGGTC was 2340. The result for TTTGTTGTTCAGGGTGCGAGGCGGCCGCAGCTTCCA reads 936. The value for TGTGGCAACCACAGCCCCAAAACAAAGAGGAGACAC was 1040; that for TCCTCCGTTCCCGTAGTTCCGAGTTGCGGTTTCTCC was 7620.

On to ATGCCAAGGGACCTCCCTCCACAACCGCCCCCAGCT, for which the RUNX1 binding intensity was found to be 930. The value for CACCCCGCCTCTGCGGGACCACTTCAGGCGCCTTCT was 876. Take GCTGAGTGCGGGTGGCCTGGGCCGAAGGCTCAGCGG: the RUNX1 binding intensity amounted to 724. AGCTGAGGTCGCGGTGCAGCAGCAGCAAACGTGATA: the RUNX1 binding intensity was 1010. As to AACTAGTTCGTTCCTTATGCGGCCCAGGGCTCCACC, the RUNX1 binding intensity came out at 893. The value for TTGCCGTAACCACTTTATCCACCTCCTTTTTCACGA was 2720; that for CGAGCCGCCTTGCTCCCCGGCCCACAGCCCAGCACT was 889; that for AGTGCTGTGGTTTGACTTTGTTTTTACTGTAGCCAG was 1880. The value for AGCGCCACCGCAGTGATGCAAGTCGGCAGTTGTAGT was 926; that for GCCGCGGTGCCTGCCGGGACAGCGAGTTCAGCCGGG was 738.

Take GGGCTTACGGCTGAACCCATGGCTGCGGGCTGTGCT: the RUNX1 binding intensity was determined as 704.

The sequence CGGCCCCCGGGGTGGTTAGCGCTTACGGGGTCGAAG displayed an RUNX1 binding intensity of 714. The result for GGCGCCTCTTTGCGCCCCCGCCCACAATCGAGCGCA reads 826; that for CCGCTGCGGCTGCGCGCTACGTCACTACGTTCGGCG, 768. The result for AGGCTCATTGCCTGTTTTCATGTGGTTTAGAGAAAA reads 1030; that for GACAAGCCATGTGGTTGCTGGCAGGCAATCTCAGTC, 1430; that for AGGGTTTGTGGGACCTGGTGACTCACGGGATCTGGG, 703.

In the case of CCGGGGTAAACCACGACACGACTCCCTGCCGTGTGG, the RUNX1 binding intensity turned out to be 886.

With TCGGGAGGTGGCATGCTGACTCACCTGTGGCTTGTT, the RUNX1 binding intensity came to 797. The value for GAGCGCGGCACTCGCCACGGTAAGGATTACCACAGG was 742; that for TAGGTCTGTGGGTGACGTCTGTTTACTGTGATTGAA was 842; that for TCACAATCGCCCACAAAGACAGCAAGTAACTGTCAG was 892. The result for CAGAACGGTCCCTGGAACACTGCGGTTCCCGCCTGG reads 874; that for TACCTAGACCCTTGCCGCCCTTACCGCGGCCAGACA, 901; that for CGACTGGAACCACTCTGAGGCGCTGCCGCAGACACC, 1040. With AATTAAATTGTGGTAGATAGTAAAAGGACGTAGTTA, the RUNX1 binding intensity worked out at 943.

With GACCACCTCCTTTCTGTGTTTTGTGGTTTCACAACT, the RUNX1 binding intensity worked out at 2680. The result for CCTTAGCACAGACCACCATCTACGGGAATTCCTAAG reads 912; that for TGCGCCGGGAGTGCATGAGCTGCCGATGTGGTGCTT, 697.

CCACACGGCAGGGAGTCGTGTCGTGGTTTACCCCGG registered an RUNX1 binding intensity of 752. As for GGGGACGAAGCGGTCTCGGTTCAGCCCGGCTGGGAG, the RUNX1 binding intensity stood at 692. The value for CTCCTGCGGCGACACGCCTAGCAGACGGCGCAAGGC was 773. The result for AAGTTCGCAACCGCCAAGAGGGGAGACGGGCTGCGC reads 764; that for CTCGGGATTTGTGGTCCACCCGGCTGAACTCGCGGC, 788; that for CCGAGAAGTGGAACCGCCAGGCGGAGGGGGCGGAGT, 767. The value for GCTGCGGCGGCGGCGAAGAGACAACCTCCGCTGGAA was 793.

For TAAGGCTGTGTGGCTTCCAGATCAAAAACCGCAAAA, the RUNX1 binding intensity was determined as 8380. The value for GGTGGACCTGTGGTTTGCAACACAGAAAGAGGTGGC was 1580; that for ACTTGACTGCCTGTGGGGTGTGTGGTGTCTGCACTT was 822; that for CTGGCCGTGGCGTACGGGAGCTGTGGGGCCGTCCCC was 728. The value for GGTGGACCTGTGGTTTGCAACACAGAAAGAGACTAT was 1640; that for CAGTCAGACGGGAGCCCGGCTTCTGTGGTGCCTGCC was 696; that for TTACAGGGGCCGGGAGTGGCCTGCGGGCGGAGAAGT was 738. For GACAGTTTTCGGGCCTAGTTTGCGGCTGCTCCTGCC, the RUNX1 binding intensity came out at 891. The value for GAGGAGGAGGTGCGCTGGCTGTTCTGCTGCGGGCCG was 704. With ATCTTGTTCAGGCTCAAAGGGAAACCGCTGCTTTTC, the RUNX1 binding intensity is 914. Turning to TTGATAGCAAACCACACTCGGCACAGAAAGGAGAAC, the RUNX1 binding intensity is 1020. For the sequence GCAGAAACAGAAAGAGACAGGGCTGACCGCAGCAGG, the RUNX1 binding intensity is 1360. ACACCTCAGCAAGTGGCAGAGACCACAACAAGTCAG: the RUNX1 binding intensity is 952. The result for CCCCACATACGGGGGCCGGGGCCGGGCTGTGGGCTT reads 755; that for CAGCATGTGGGTGCACACACCGATTCCTTAGAGGTT, 811; that for AGACTAGAGGCGGTTGTGTGAGTCAGAAAGAGGGGC, 724. The result for CGTCCCCGCAAAGCCGCGGCAGAAACTCCCGGCGGT reads 1270. For the sequence AGATTCTAGGCAGTGTCTGTAGCCGCAGCTGAGGGT, the RUNX1 binding intensity turned out to be 736.

Sequence AGCGCCTTACCCGCGGCACACCCATTTGCTGACCCC showed an RUNX1 binding intensity of 1120. The result for CCAGCATGTGGGCTCTGAACCTGAAGCAACAGGCTC reads 796; that for CTTGTTCTATCTCCTGTTTGTGGTGAGTGACTGTCT, 1370; that for ACCCACTTGCTGTTAGAGCATCTTTGCAACCACAGG, 729. GAGGTGGTCAGAGCCTCCCTTGACATGAAACAAGAA came in with an RUNX1 binding intensity of 724. The value for AACCCCTTGCACCGCGGACACAGCTTCTTCTTCCCC was 1080; that for TCCAAGGCGCAAAAAACCCGCCCTAAACCGCACCCC was 1630.

As to GAGTGGGCGGTAACTCGCAGGCCGAACGTGACGCAA, the RUNX1 binding intensity came to 740. The value for GAGGCGTTGCCGCCTCCTTTTCGCGGTTGCCTTCTC was 988; that for GTAGCCGGGTGTTACGGAGCGCTGCGGGCAAAGCAG was 671. The value for ACTCTGCGGCCCAGCTGCTTCTGTGCACAGGCAATA was 791; that for TTGCACTCTGCGGGGACGGGAGAAGGAACGAAAAAT was 805; that for CTTGCCACACTGCCTCTTGTTTTGAACCACTATATT was 2040. GTTTTCAAGGCAGCAAGTGGCTGTGGTGGCACGGAG came in with an RUNX1 binding intensity of 837.

Consider GACGTAAGCCGAGAGGCTCCCGTAAGCGGTCTTGAG, for which the RUNX1 binding intensity turned out to be 733. As for TACGACTTCAAGGCGGTCAACATCCAGGGCAAACTG, the RUNX1 binding intensity was 730. The result for GACCTTCACCCACAAGAACCACCTCCTCTCAGTAAA reads 1950; that for ACAGACAGCAGCCTGAGCTCGTGGTTAGAACACCCT, 796. The result for TCCTGTGGCTTTGGGGTTCCTTGTTGCCTGGGCTGG reads 1110; that for CCTCTCTGTGGTTCTGCCTGGAATACGCAAGGCAGG, 1050; that for CTGCCATGAAGGGTTCTGGTTTGAGGTCTCCTCTTA, 741. ACCCCGAAAGTGTGGGCGCGGCTGCGGTTTAACCCG had an RUNX1 binding intensity of 7200. As for GACAACCTACCACAGCCTTCCTTTCGGGCGCTCAGG, the RUNX1 binding intensity stood at 1040. The result for AAAACGCGCAAATACGGTGGCTGCGGCCCGCGGGCA reads 693.

As to CCCCTTGCCGTTCTCCGAAAGTGCGCGGGTTGGAGC, the RUNX1 binding intensity turned out to be 868. The result for GGTCTGCGGCGCGCGGGATGCTGGGCAATGTAGTTT reads 784; that for GACGCAGCATGAGGTGGAGGTGTAGAATGTGGTGCT, 760; that for TCCGCTTCTGTGGTCTGATCTTGCTGGGGCTGAACC, 1090. The value for TAGGGGGGCGCGGTGAGCCCCGGCGGGAATCGAAGC was 716; that for CAGGCTGCTTCAGGCGCGCGGCAGAGCGGTCAGAGC was 716. The result for TCAGAACTTGGTTTTGAGAGTTTACTGTTTTCTTGA reads 785; that for TCAAAGCTGCGGGGTTTCATTGCCTGTTCCTGAACA, 693. Turning to CCGGGACCGCGGCTTGGGCTCACGGCCACTGCCGAC, the RUNX1 binding intensity stood at 703. The value for GGCACGAAAGAGCTGATGCATTTCAACCGCAGCCTG was 1160; that for CTGCCTGCCCCACAGCATGCAGGGACAGGCAGTGGG was 633. Turning to GCTTTGCAGTGTCCTCTATGGAACACCACACACAGT, the RUNX1 binding intensity was determined as 809. For CCTAGAACCGTAAGAGAAAGGGGCTGCGGTGCAGCA, the RUNX1 binding intensity worked out at 745. The value for CTCAGCCCACCGCTGCGCGGCCGAAAGTCGGAGGTT was 760; that for CACTCCCCTCCCGCGGTCACACTTCAGGCGGCCACC was 1460. Turning to ACGCCGCGCATACGCGCTTTACGGCGGCCGCAAAAT, the RUNX1 binding intensity was 801. The value for CCACTAGCAGCAAAACGGGCCGAGGGACCGCAAGCA was 821; that for GGCTTACGGCGGGGTACCCTCCTCTGTGGGCGGGGC was 715; that for GCCGATGAGGAGGTGAGGGCCAACCACACTGCTCAG was 870. The result for ACTGTGCGTTGAGGTCGTCCGCCATCTGCTGCAGCT reads 745; that for GGAGGCTGTGGTGAGGAAAGAGGAGGTGACACTCCT, 883; that for CTTGTAGTCAGGTGGTTGGGCAGGGTGTTTCTCATG, 807.
